Reference: PubChem BioAssay (NCI)
This is part of a sample that, as a whole, favours compounds with a hit. Of some 79,000 tested, about 15% had one in any assay. Active and inactive are the calls of the source. No stated cut-off is given here; in the data, active means growth inhibition above about 70%; inactive means the rest.

Key:
[1] = NCI Yeast Anticancer Drug Screen. Data for the rad52 strain (AID 147);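 further: 0% = growth of vehicle-treated control cultures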; details: S. cerevisiae rad52 mutant growth inhibition, hits give high values
Method in brief: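 DNA repair-defective yeast; compound exposure; growth scored against vehicle controls.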

[2] = NCI Yeast Anticancer Drug Screen. Data for the wt1 strain (AID 149);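 further: 0% = growth of vehicle-treated wt1 cultures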; details: S. cerevisiae wt1 strain (SPY 50644) growth inhibition, hits give high values
Method in brief: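 wt1 strain grown with compound or vehicle; inhibition taken from the growth difference.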

[3] = NCI Yeast Anticancer Drug Screen. Data for the rad50EPP+ strain (AID 151);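 further: 0% = growth of vehicle-treated control cultures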; details: S. cerevisiae rad50 mutant strain, hits give high values
Method in brief: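 rad50EPP+ yeast treated with test compounds. Readout: growth vs vehicle control.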

[4] = NCI Yeast Anticancer Drug Screen. Data for the mec2-1 strain (AID 157); details: S. cerevisiae mec2-1 strain, hits give high values
Method in brief: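 Growth inhibition is read against vehicle-treated controls after compound exposure of the mec2-1 yeast strain, which is defective in DNA damage repair or cell cycle control.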

[5] = NCI Yeast Anticancer Drug Screen. Data for the rad14 strain (AID 159);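 further: 0% = growth of vehicle-treated control cultures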; details: S. cerevisiae rad14 strain growth inhibition, hits give high values
Method in brief: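 DNA repair-defective yeast, compound-exposed; % growth inhibition derived by comparison with vehicle-treated controls.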

[6] = NCI Yeast Anticancer Drug Screen. Data for the sgs1 mgt1 strain (AID 161);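 further: 0% = growth of cultures given vehicle only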; details: S. cerevisiae sgs1 mgt1 strain, hits give high values
Method in brief: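 Compounds are added to genetically altered yeast, and growth is compared with cultures given vehicle alone to give percent inhibition.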

[7] = NCI Yeast Anticancer Drug Screen. Data for the CLN2oe strain (AID 163);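 further: 0% = growth of vehicle-only control cultures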; details: S. cerevisiae CLN2oe strain, hits give high values
Method in brief: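 Compound-treated yeast; growth vs vehicle ctrl = % inhibition. Genetically altered strain (cell-cycle control).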

[8] = NCI Yeast Anticancer Drug Screen. Data for the bub3 strain (AID 167); details: S. cerevisiae bub3 mutant strain, hits give high values
Method in brief: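 In this screen, a yeast mutant lacking normal mitotic checkpoint function is challenged with compound. Relative growth versus vehicle gives the inhibition value.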

[9] = NCI Yeast Anticancer Drug Screen. Data for the wt2 strain (AID 169);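 further: 0% = growth of vehicle-treated yeast cultures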; details: S. cerevisiae wt2 strain growth inhibition, hits give high values
Method in brief: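 Compound exposure of yeast; growth compared with vehicle controls; inhibition reported.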

[10] = NCI Yeast Anticancer Drug Screen. Data for the mlh1 strain (AID 171);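 further: 0% = growth of vehicle-treated control cultures of the same strain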; details: S. cerevisiae mlh1 strain growth inhibition, hits give high values
Method in brief: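 Compounds are applied to a genetically altered yeast strain, and its growth is compared with that of vehicle-treated cultures to give percent inhibition.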

[11] = NCI Yeast Anticancer Drug Screen. Data for the sgs1 strain (AID 173);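 further: 0% = growth of vehicle-only control cultures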; details: S. cerevisiae sgs1 mutant, hits give high values
Method in brief: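 Compounds applied to genetically altered yeast; growth compared with vehicle-treated cultures to give % inhibition.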

[12] = NCI Yeast Anticancer Drug Screen. Data for the mlh1 rad18 strain (AID 175); details: S. cerevisiae mlh1 rad18 strain growth inhibition, hits give high values
Method in brief: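 Cells of a genetically altered yeast strain, deficient in DNA damage repair, were treated with compound. Their growth was then compared with that of vehicle-treated cultures to give inhibition.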

[13] = NCI Yeast Anticancer Drug Screen. Data for the rad18 strain (AID 177); details: S. cerevisiae rad18 mutant growth inhibition, hits give high values
Method in brief: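 Compounds are applied to a repair-deficient yeast strain, and growth is compared with that of vehicle-treated cultures to give percent inhibition.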

[14] = NCI Yeast Anticancer Drug Screen. Data for the mgt1 strain (AID 153); details: S. cerevisiae mgt1 mutant growth inhibition, hits give high values
Method in brief: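 Growth inhibition relative to vehicle controls was scored for the mgt1 yeast strain after compound exposure.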

[15] = NCI Yeast Anticancer Drug Screen. Data for the rad50 strain (AID 155);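 further: 0% = growth of vehicle-only cultures of the same strain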; details: S. cerevisiae rad50 strain growth inhibition, hits give high values
Method in brief: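 DNA repair mutant yeast, compound exposure, growth read-out; inhibition is taken relative to vehicle.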

[16] = NCI Yeast Anticancer Drug Screen. Data for the cln2 rad14 strain (AID 165);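 further: 0% = growth equal to vehicle treated cultures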; details: S. cerevisiae cln2 rad14 strain, hits give high values
Method in brief: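 Growth inhibition, relative to vehicle-treated controls, is the read-out. The test organism is a yeast strain with defined genetic alterations, cln2 rad14.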

[17] = at 5.0 µM (retest, dose inferred, filed as 0.5)
[18] = at 50.0 µM (retest, dose inferred, filed as 5.0)

Measured: growth inhibition

CC1(C)N=C(N)N=C(N)N1c1cccc(N)c1.[Sn]
inactive: [1]; at 1.2 µM 18% | [1]; at 3.7 µM 21% | [1]; at 11.0 µM 19% | [1]; at 33.0 µM 24% | [1]; at 100.0 µM 43% | [2]; at 1.2 µM 21% | [2]; at 3.7 µM 17% | [2]; at 11.0 µM 17% | [2]; at 33.0 µM 29% | [2]; at 100.0 µM 47% | [3]; at 1.2 µM -2% | [3]; at 3.7 µM -3% | [3]; at 11.0 µM -1% | [3]; at 33.0 µM -5% | [3]; at 100.0 µM -7% | [4]; at 1.2 µM 2% | [4]; at 3.7 µM 6% | [4]; [17] 7% | [4]; at 11.0 µM 2% | [4]; at 33.0 µM 15% | [4]; [18] 28% | [4]; at 50.0 µM -20.9% | [4]; at 100.0 µM 33% | [5]; at 1.2 µM 5% | [5]; at 3.7 µM 9% | [5]; at 11.0 µM 7% | [5]; at 33.0 µM 18% | [5]; at 100.0 µM 34% | [6]; [17] 45% | [6]; at 50.0 µM 1.7% | [7]; at 1.2 µM -10% | [7]; at 3.7 µM -1% | [7]; at 11.0 µM -3% | [7]; at 33.0 µM -2% | [7]; at 100.0 µM -7% | [8]; at 1.2 µM -8% | [8]; at 3.7 µM -13% | [8]; [17] 9% | [8]; at 11.0 µM -18% | [8]; at 33.0 µM 4% | [8]; [18] 29% | [8]; at 50.0 µM 5.75% | [8]; at 100.0 µM 17% | [9]; at 1.2 µM -3% | [9]; at 3.7 µM -4% | [9]; at 11.0 µM -1% | [9]; at 33.0 µM 0% | [9]; at 100.0 µM 1% | [10]; at 1.2 µM 11% | [10]; at 3.7 µM 22% | [10]; at 11.0 µM 16% | [10]; at 33.0 µM 29% | [10]; at 100.0 µM 44% | [11]; at 1.2 µM 14% | [11]; at 3.7 µM 20% | [11]; at 11.0 µM 19% | [11]; at 33.0 µM 26% | [11]; at 100.0 µM 52% | [12]; [17] 43% | [12]; at 50.0 µM -49.6% | [13]; at 1.2 µM -3% | [13]; at 3.7 µM 2% | [13]; at 11.0 µM 4% | [13]; at 33.0 µM 17% | [13]; at 100.0 µM 35%
active: [6]; [18] 90% | [12]; [18] 78%

[O-][n+]1c2cccc(O)c2[n+]([O-])c2cccc(O)c21
active: [1]; at 11.0 µM 89% | [1]; at 33.0 µM 93% | [1]; at 100.0 µM 95% | [3]; at 11.0 µM 89% | [3]; at 33.0 µM 94% | [3]; at 100.0 µM 96% | [15]; at 11.0 µM 85% | [15]; at 33.0 µM 92% | [15]; [18] 95% | [15]; at 50.0 µM 86.4% | [15]; at 100.0 µM 95% | [4]; [18] 80% | [6]; [18] 81% | [16]; [18] 94% | [16]; at 50.0 µM 82.8% | [8]; [18] 72% | [12]; [18] 94% | [13]; at 3.7 µM 75% | [13]; at 11.0 µM 92% | [13]; at 33.0 µM 94% | [13]; at 100.0 µM 94%
inactive: [1]; at 1.2 µM 23% | [1]; at 3.7 µM 57% | [2]; at 1.2 µM 2% | [2]; at 3.7 µM 2% | [2]; at 11.0 µM 7% | [2]; at 33.0 µM 10% | [2]; at 100.0 µM 15% | [3]; at 1.2 µM 25% | [3]; at 3.7 µM 63% | [14]; at 1.2 µM 3% | [14]; at 3.7 µM 10% | [14]; at 11.0 µM 8% | [14]; at 33.0 µM 2% | [14]; at 100.0 µM 18% | [15]; at 1.2 µM 24% | [15]; at 3.7 µM 55% | [15]; [17] 15% | [4]; at 1.2 µM 3% | [4]; at 3.7 µM 9% | [4]; [17] 15% | [4]; at 11.0 µM 18% | [4]; at 33.0 µM 26% | [4]; at 50.0 µM 35.8% | [4]; at 100.0 µM 46% | [5]; at 1.2 µM 2% | [5]; at 3.7 µM 23% | [5]; at 11.0 µM 12% | [5]; at 33.0 µM 20% | [5]; at 100.0 µM 38% | [6]; [17] 6% | [6]; at 50.0 µM 35% | [16]; [17] 65% | [8]; at 1.2 µM 4% | [8]; at 3.7 µM 3% | [8]; [17] 0% | [8]; at 11.0 µM 0% | [8]; at 33.0 µM 3% | [8]; at 50.0 µM 42.8% | [8]; at 100.0 µM 1% | [9]; at 1.2 µM 2% | [9]; at 3.7 µM 5% | [9]; at 11.0 µM 11% | [9]; at 33.0 µM 12% | [9]; at 100.0 µM 24% | [10]; at 1.2 µM 3% | [10]; at 3.7 µM 0% | [10]; at 11.0 µM 11% | [10]; at 33.0 µM 18% | [10]; at 100.0 µM 44% | [11]; at 1.2 µM 6% | [11]; at 3.7 µM 14% | [11]; at 11.0 µM 31% | [11]; at 33.0 µM 46% | [11]; at 100.0 µM 66% | [12]; [17] -7% | [12]; at 50.0 µM 57.2% | [13]; at 1.2 µM 31%

COc1cccc2c1C(=O)c1c(O)c3c(c(O)c1C2=O)C[C@@](O)(C(C)=O)C[C@@H]3OC1CC(N)C(OC2CC(O)C(O)C(C)O2)C(C)O1 (stereo not given in full)
inactive: [1]; at 1.2 µM 16% | [1]; at 3.7 µM 12% | [1]; at 11.0 µM 15% | [1]; at 33.0 µM 27% | [1]; at 100.0 µM 59% | [2]; at 1.2 µM -26% | [2]; at 3.7 µM -25% | [2]; at 11.0 µM -7% | [2]; at 33.0 µM -15% | [2]; at 100.0 µM -2% | [3]; at 1.2 µM 11% | [3]; at 3.7 µM 8% | [3]; at 11.0 µM 10% | [3]; at 33.0 µM 18% | [3]; at 100.0 µM 38% | [15]; at 1.2 µM 1% | [15]; at 3.7 µM 10% | [15]; [17] 36% | [15]; at 11.0 µM 17% | [15]; at 33.0 µM 28% | [15]; at 100.0 µM 59% | [4]; at 1.2 µM -25% | [4]; at 3.7 µM -20% | [4]; [17] 5% | [4]; at 11.0 µM -24% | [4]; at 33.0 µM -17% | [4]; [18] 33% | [4]; at 50.0 µM 49.1% | [4]; at 100.0 µM -8% | [5]; at 1.2 µM -10% | [5]; at 3.7 µM -11% | [5]; at 11.0 µM -9% | [5]; at 33.0 µM -1% | [5]; at 100.0 µM 15% | [6]; [17] 14% | [6]; [18] 44% | [6]; at 50.0 µM 39.8% | [7]; at 1.2 µM -14% | [7]; at 3.7 µM -10% | [7]; at 11.0 µM -12% | [7]; at 33.0 µM -6% | [7]; at 100.0 µM 6% | [16]; [17] 19% | [16]; at 50.0 µM 57.8% | [8]; at 1.2 µM -30% | [8]; at 3.7 µM -26% | [8]; [17] 4% | [8]; at 11.0 µM -31% | [8]; at 33.0 µM -23% | [8]; [18] 37% | [8]; at 50.0 µM 42.4% | [8]; at 100.0 µM -6% | [9]; at 1.2 µM -57% | [9]; at 3.7 µM -65% | [9]; at 11.0 µM -54% | [9]; at 33.0 µM -28% | [9]; at 100.0 µM 2%
active: [15]; [18] 83% | [15]; at 50.0 µM 76.8% | [16]; [18] 78%
